From PubChem BioAssay (EPA / NIEHS) come the findings set out here.

Assay [1] concerns the target human Matrix Metalloproteinase-2 (MMP2), MMP2 (gene 4313) (UniProt P08253). As to the kind of experiment: NVS_ENZ_hMMP2: NovaScreen (NVS) Enzymatic Assay for human Matrix Metalloproteinase-2 (MMP2) (AID 2283184). In short, it runs like this:
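Compounds first screened in duplicate at a single 25 uM, with actives followed up in concentration series. Recombinant human MMP2 cleaves a fluorogenic substrate; fluorescence taken at 1 h, inhibition fitted relative to DMSO.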

For assay [2], the target named is human Matrix Metalloproteinase-9 (MMP9), MMP9 (gene 4318) (UniProt P14780). As to the kind of experiment: NVS_ENZ_hMMP9: NovaScreen (NVS) Enzymatic Assay for human Matrix Metalloproteinase-9 (MMP9) (AID 2283190).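 Further: cell-free recombinant MMP9 protease activity read by fluorescent substrate signal; active means inhibition seen as loss of fluorescence signal versus DMSO.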 In short, it runs like this: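 Extracted enzyme, fluorescent substrate, 1 h post-dose read. Single conc 25 uM in duplicate, then concentration series for actives. Activity = signal loss relative to DMSO negative control.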

Assay [3] deals with human Protein Tyrosine Phosphatase Non-receptor Type 6 (PTPN6), PTPN6 (gene 5777) (UniProt P29350). As to the kind of experiment: NVS_ENZ_hPTPN6: NovaScreen (NVS) Enzymatic Assay for human Protein Tyrosine Phosphatase Non-receptor Type 6 (PTPN6) (AID 2283210). The essentials:
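Recombinant human PTPN6 from SF9 cells, enzyme activity followed by fluorescence after mobility-shift separation of substrate and product at 1.33 h. Chemicals first tested at a single 25 uM in duplicate, then confirmed across concentration series; loss of signal relative to DMSO.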

In assay [4] the target is human Phosphodiesterase 4A1 (PDE4A1), PDE4A (gene 5141) (UniProt P27815). As to the kind of experiment: NVS_ENZ_hPDE4A1: NovaScreen (NVS) Enzymatic Assay for human Phosphodiesterase 4A1 (PDE4A1) (AID 2283191). The essentials: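 Fluorescent substrate turnover by recombinant PDE4A1 read after 1 h by mobility-shift separation. Primary duplicate screen at 25 uM; hits retested in concentration series with a 50 uM maximum, relative to DMSO.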

Assay [5] has as its target human Phosphodiesterase 10 (PDE10), PDE10A (gene 10846) (UniProt Q9Y233). Briefly: NVS_ENZ_hPDE10: NovaScreen (NVS) Enzymatic Assay for human Phosphodiesterase 10 (PDE10) (AID 2283195). In short, it runs like this:
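Readout is fluorescence intensity following electrophoretic mobility-shift separation, 1 h after dosing of isolated PDE10A protein. Hits meeting a preset threshold at 25 uM went to concentration series (max 50 uM), analysed relative to DMSO.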

Assay [6] has as its target human Matrix Metalloproteinase-3 (MMP3), MMP3 (gene 4314) (UniProt P08254). Briefly: NVS_ENZ_hMMP3: NovaScreen (NVS) Enzymatic Assay for human Matrix Metalloproteinase-3 (MMP3) (AID 2283185). In short, it runs like this:
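Fluorescent substrate turnover by recombinant MMP3 read after 1 h, signal loss scored against DMSO. Compounds first run in duplicate at 25 uM single dose, then actives confirmed by concentration series.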

The target of assay [7] is human Phosphoinositide 3-kinase alpha (PI3Ka), PIK3CA (gene 5290) (UniProt P42336). Briefly: NVS_ENZ_hPI3Ka: NovaScreen (NVS) Enzymatic Assay for human Phosphoinositide 3-kinase alpha (PI3Ka) (AID 2283196). In short, it runs like this: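 Fluorescence/mobility-shift readout of substrate conversion by recombinant enzyme, 1 h post-dosing. Primary screen in duplicate at 25 uM; actives (e.g. ≥30% inhibition) retested in singleton concentration-response, top concentration 50 uM.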

Assay [8] has as its target human Mitogen- and Stress-activated Protein Kinase-1 (Msk1), RPS6KA5 (gene 9252) (UniProt O75582). As to the kind of experiment: NVS_ENZ_hMsk1: NovaScreen (NVS) Enzymatic Assay for human Mitogen- and Stress-activated Protein Kinase-1 (Msk1) (AID 2283187). In short, it runs like this:
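Chemicals first run in duplicate at 25 uM, with actives followed up in singleton concentration series to 50 uM maximum. Enzyme activity came from substrate/product mobility-shift separation with fluorescence detection after 1 h incubation of the recombinant protein.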

Assay [9] addresses cAMP-dependent protein kinase catalytic subunit alpha (Homo sapiens) (UniProt P17612). As to the kind of experiment: NVS_ENZ_hPKA: NovaScreen (NVS) Enzymatic Assay for human Protein Kinase A (PKA) (AID 2283192). In short, it runs like this: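 Cell-free kinase activity read by fluorescence after mobility-shift separation of substrate and product, 1 h post-dosing. Single-concentration duplicate screen (25 uM) preceded singleton concentration series (top 50 uM); loss of signal versus DMSO.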

The target of assay [10] is human Phosphodiesterase 5 (PDE5), PDE5A (gene 8654) (UniProt O76074). As to the kind of experiment: NVS_ENZ_hPDE5: NovaScreen (NVS) Enzymatic Assay for human Phosphodiesterase 5 (PDE5) (AID 2283194). In short, it runs like this:
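Screening began in duplicate at 25 uM, with actives taken into concentration-response. Enzyme activity of recombinant PDE5 toward its substrate was measured at 1 h by fluorescence mobility-shift detection, relative to DMSO controls.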

In assay [11] the target is Tyrosine-protein phosphatase non-receptor type 13 (Homo sapiens) (UniProt Q12923). Briefly: NVS_ENZ_hPTPN13: NovaScreen (NVS) Enzymatic Assay for human Protein Tyrosine Phosphatase Non-receptor Type 13 (PTPN13) (AID 2283205). The essentials: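 Screened first at a single 25 uM in duplicate; compounds passing the threshold (e.g. 30% inhibition) were rerun in concentration series, top 50 uM. Recombinant enzyme, fluorescent substrate, mobility-shift separation, 0.5 h read. Data fitted as inhibition relative to DMSO.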

The target in assay [12] is Tyrosine-protein phosphatase non-receptor type 14 (Homo sapiens) (UniProt Q15678). Briefly: NVS_ENZ_hPTPN14: NovaScreen (NVS) Enzymatic Assay for human Protein Tyrosine Phosphatase Non-receptor Type 14 (PTPN14) (AID 2283206). The essentials:
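Fluorescent substrate turnover by recombinant human PTPN14 was measured 0.5 h after compound addition, with substrate and product separated by mobility shift. Single-point screening at 25 uM, then concentration-response up to 50 uM for chemicals meeting threshold (e.g., 30% inhibition).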

Assay [13] concerns the target human Protein Tyrosine Phosphatase Receptor Type F (PTPRF), PTPRF (gene 5792) (UniProt P10586). As to the kind of experiment: NVS_ENZ_hPTPRF: NovaScreen (NVS) Enzymatic Assay for human Protein Tyrosine Phosphatase Receptor Type F (PTPRF) (AID 2283213). The essentials:
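Cell-free fluorescence enzyme assay with recombinant protein and substrate; product separated by electrophoretic mobility shift. Read 1 h after dosing, single 25 uM duplicate screen, then concentration-response up to 50 uM; loss of signal vs DMSO.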

Assay [14] deals with human Protein Phosphatase, Mg2+/Mn2+ Dependent 1A (PPM1A), PPM1A (gene 5494) (UniProt P35813). As to the kind of experiment: NVS_ENZ_hPPM1A: NovaScreen (NVS) Enzymatic Assay for human Protein Phosphatase, Mg2+/Mn2+ Dependent 1A (PPM1A) (AID 2283198). In short, it runs like this: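 Primary screen in duplicate at 25 uM, with actives then titrated to a maximum of 50 uM. Recombinant PPM1A dephosphorylation of fluorescent substrate measured at 1 h, with substrate and product separated by mobility shift; inhibition fitted against DMSO.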

The target of assay [15] is Serine/threonine-protein phosphatase PP1-alpha catalytic subunit (Homo sapiens) (UniProt P62136). As to the kind of experiment: NVS_ENZ_hPPP1CA: NovaScreen (NVS) Enzymatic Assay for human Protein Phosphatase 1 Aatalytic subunit Alpha (PPP1CA) (AID 2283200). The essentials:
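Chemicals were first screened in duplicate at 25 uM, and those passing threshold (e.g. 30% inhibition) were run as concentration series to 50 uM. Cell-free recombinant protein, 1.33 h read, fluorescent substrate/product mobility-shift detection, normalised to DMSO.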

For assay [16], the target named is Tyrosine-protein phosphatase non-receptor type 11 (Homo sapiens) (UniProt Q06124). Briefly: NVS_ENZ_hPTPN11: NovaScreen (NVS) Enzymatic Assay for human Protein Tyrosine Phosphatase Non-receptor Type 11 (PTPN11) (AID 2283202). In short, it runs like this: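 Compounds first tested in duplicate at 25 uM; those reaching ~30% inhibition rerun in singleton concentration-response, top 50 uM. Phosphatase activity measured after 0.5 h by fluorescence with mobility-shift separation, relative to DMSO.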

Assay [17] concerns the target Tyrosine-protein phosphatase non-receptor type 12 (Homo sapiens) (UniProt Q05209). Briefly: NVS_ENZ_hPTPN12: NovaScreen (NVS) Enzymatic Assay for human Protein Tyrosine Phosphatase Non-receptor Type 12 (PTPN12) (AID 2283204). In short, it runs like this:
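Single-concentration duplicates (25 uM) preceded singleton concentration-response up to 50 uM for chemicals passing threshold. Cell-free recombinant PTPN12 activity was read 1.33 h after dosing via fluorescence after mobility-shift separation; loss of signal versus DMSO.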

Assay [18] concerns the target human Protein Tyrosine Phosphatase Non-receptor Type 9 (PTPN9), PTPN9 (gene 5780) (UniProt P43378). As to the kind of experiment: NVS_ENZ_hPTPN9: NovaScreen (NVS) Enzymatic Assay for human Protein Tyrosine Phosphatase Non-receptor Type 9 (PTPN9) (AID 2283209). In short, it runs like this: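 Sf9-expressed enzyme in a cell-free assay, fluorescence read 1.33 h after dosing with mobility-shift separation of substrate and product. Tested at 25 uM in duplicate, then up to 50 uM; signal loss versus DMSO.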

For assay [19], the target named is human Protein Tyrosine Phosphatase Receptor Type B (PTPRB), PTPRB (gene 5787) (UniProt P23467). As to the kind of experiment: NVS_ENZ_hPTPRB: NovaScreen (NVS) Enzymatic Assay for human Protein Tyrosine Phosphatase Receptor Type B (PTPRB) (AID 2283211). In short, it runs like this:
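Recombinant human PTPRB with a fluorescent substrate, product separated by electrophoretic mobility shift; read 1 h after dosing. Primary screen in duplicate at 25 uM; actives then retested in concentration series; loss of signal versus DMSO.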

Results filed as inconclusive are left out. Active and inactive are the calls of the source. How the source made its calls: active means hit-call score of the fitted dose curve at least 0.9, where 1 is the maximum; inconclusive means response in the unintended direction; inactive means score below 0.9.

human Matrix Metalloproteinase-9 (MMP9), MMP9 (gene 4318), sequence (P14780 whole entry, looked up): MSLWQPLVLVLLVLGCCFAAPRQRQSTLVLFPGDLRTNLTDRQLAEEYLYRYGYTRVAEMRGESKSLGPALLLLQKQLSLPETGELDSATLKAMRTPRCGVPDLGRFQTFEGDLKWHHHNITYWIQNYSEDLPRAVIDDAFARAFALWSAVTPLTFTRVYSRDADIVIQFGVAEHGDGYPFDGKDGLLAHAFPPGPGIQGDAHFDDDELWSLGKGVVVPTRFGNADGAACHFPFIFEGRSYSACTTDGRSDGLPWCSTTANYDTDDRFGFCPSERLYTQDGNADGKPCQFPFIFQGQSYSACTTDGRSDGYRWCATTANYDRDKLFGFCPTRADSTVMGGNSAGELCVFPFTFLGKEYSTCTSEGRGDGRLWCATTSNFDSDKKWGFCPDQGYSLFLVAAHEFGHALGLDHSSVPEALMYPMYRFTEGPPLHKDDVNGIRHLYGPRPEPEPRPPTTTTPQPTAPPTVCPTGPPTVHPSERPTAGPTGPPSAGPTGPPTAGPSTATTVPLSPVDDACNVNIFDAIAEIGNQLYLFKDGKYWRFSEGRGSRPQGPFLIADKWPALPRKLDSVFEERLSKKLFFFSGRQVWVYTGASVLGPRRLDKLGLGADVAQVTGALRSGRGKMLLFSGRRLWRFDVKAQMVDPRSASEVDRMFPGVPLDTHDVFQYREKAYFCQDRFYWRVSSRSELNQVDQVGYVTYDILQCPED
human Matrix Metalloproteinase-2 (MMP2), MMP2 (gene 4313), sequence (P08253 whole entry, looked up): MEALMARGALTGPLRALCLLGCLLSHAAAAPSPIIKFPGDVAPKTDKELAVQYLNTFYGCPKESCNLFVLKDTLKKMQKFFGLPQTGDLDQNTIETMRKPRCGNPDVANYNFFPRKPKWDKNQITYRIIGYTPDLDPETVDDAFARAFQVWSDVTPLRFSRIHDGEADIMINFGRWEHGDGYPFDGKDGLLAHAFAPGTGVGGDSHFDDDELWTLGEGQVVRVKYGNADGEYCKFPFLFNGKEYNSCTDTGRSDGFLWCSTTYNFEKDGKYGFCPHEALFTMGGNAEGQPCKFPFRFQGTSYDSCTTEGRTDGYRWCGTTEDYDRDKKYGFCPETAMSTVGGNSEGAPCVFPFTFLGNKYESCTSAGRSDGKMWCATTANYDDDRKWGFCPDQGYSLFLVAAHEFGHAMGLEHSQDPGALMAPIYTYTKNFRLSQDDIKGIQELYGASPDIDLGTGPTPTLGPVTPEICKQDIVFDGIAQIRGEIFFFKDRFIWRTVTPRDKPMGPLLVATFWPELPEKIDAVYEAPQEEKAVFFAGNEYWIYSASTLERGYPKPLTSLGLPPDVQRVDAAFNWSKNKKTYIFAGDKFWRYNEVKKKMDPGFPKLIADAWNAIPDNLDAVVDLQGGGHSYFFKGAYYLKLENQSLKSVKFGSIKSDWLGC
Tyrosine-protein phosphatase non-receptor type 11 (Homo sapiens), sequence (Q06124 whole entry, looked up): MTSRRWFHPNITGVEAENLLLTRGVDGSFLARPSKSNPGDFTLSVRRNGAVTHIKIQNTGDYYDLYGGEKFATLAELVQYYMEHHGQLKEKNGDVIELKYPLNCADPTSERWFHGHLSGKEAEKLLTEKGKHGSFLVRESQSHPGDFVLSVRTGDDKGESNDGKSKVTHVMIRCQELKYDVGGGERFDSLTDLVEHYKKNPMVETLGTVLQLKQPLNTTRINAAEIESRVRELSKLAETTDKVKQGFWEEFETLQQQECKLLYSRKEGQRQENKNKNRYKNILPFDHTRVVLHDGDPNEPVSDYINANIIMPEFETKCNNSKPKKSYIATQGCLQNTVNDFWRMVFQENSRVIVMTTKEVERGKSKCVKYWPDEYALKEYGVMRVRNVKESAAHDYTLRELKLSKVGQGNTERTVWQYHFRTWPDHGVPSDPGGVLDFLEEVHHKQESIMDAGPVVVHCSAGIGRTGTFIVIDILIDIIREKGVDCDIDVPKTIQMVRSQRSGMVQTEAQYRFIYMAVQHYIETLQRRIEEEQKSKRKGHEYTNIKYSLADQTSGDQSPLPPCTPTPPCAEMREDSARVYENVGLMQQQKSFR
human Mitogen- and Stress-activated Protein Kinase-1 (Msk1), RPS6KA5 (gene 9252), sequence (O75582 whole entry, looked up): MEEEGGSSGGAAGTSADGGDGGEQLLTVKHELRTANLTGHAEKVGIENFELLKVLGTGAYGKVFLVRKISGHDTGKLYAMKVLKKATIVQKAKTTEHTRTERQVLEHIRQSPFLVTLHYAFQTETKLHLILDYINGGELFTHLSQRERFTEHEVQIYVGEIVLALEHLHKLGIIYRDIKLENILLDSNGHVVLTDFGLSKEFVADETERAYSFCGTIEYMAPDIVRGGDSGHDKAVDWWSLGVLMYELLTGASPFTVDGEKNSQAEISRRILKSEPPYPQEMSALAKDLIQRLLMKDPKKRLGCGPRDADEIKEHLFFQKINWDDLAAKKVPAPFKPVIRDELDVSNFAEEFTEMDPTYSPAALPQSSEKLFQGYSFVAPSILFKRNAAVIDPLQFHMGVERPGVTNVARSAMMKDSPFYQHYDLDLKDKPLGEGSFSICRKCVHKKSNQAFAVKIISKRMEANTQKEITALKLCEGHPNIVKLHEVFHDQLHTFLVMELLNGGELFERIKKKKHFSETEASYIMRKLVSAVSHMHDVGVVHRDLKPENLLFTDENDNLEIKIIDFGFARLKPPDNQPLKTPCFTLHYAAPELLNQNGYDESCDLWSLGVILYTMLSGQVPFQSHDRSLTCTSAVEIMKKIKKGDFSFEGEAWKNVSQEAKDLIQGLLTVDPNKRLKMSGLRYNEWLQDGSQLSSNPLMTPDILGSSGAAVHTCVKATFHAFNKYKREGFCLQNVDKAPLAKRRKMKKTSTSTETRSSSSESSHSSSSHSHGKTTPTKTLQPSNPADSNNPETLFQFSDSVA
human Phosphodiesterase 4A1 (PDE4A1), PDE4A (gene 5141), sequence (P27815 whole entry, looked up): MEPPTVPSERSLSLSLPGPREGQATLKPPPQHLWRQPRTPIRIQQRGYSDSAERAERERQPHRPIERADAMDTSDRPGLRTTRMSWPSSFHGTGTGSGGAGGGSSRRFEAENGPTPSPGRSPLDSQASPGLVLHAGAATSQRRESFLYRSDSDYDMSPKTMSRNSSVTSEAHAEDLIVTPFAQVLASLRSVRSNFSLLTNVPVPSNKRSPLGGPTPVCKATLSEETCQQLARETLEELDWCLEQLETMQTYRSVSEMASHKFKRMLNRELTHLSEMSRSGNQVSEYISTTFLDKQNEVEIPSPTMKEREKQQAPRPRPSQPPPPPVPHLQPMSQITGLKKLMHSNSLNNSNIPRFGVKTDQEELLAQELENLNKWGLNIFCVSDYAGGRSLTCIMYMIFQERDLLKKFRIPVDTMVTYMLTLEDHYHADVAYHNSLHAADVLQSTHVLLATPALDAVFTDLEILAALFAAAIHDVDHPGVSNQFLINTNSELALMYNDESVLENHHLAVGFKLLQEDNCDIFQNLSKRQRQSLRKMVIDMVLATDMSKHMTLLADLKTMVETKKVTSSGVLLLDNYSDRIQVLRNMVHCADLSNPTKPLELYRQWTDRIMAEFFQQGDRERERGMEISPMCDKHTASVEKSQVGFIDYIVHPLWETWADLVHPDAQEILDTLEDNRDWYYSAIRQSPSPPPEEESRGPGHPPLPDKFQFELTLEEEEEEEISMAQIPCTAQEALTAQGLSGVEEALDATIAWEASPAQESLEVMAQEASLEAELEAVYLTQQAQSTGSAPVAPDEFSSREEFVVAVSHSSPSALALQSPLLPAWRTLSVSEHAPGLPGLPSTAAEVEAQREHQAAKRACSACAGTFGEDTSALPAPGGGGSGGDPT
human Phosphodiesterase 10 (PDE10), PDE10A (gene 10846), sequence (Q9Y233 whole entry, looked up): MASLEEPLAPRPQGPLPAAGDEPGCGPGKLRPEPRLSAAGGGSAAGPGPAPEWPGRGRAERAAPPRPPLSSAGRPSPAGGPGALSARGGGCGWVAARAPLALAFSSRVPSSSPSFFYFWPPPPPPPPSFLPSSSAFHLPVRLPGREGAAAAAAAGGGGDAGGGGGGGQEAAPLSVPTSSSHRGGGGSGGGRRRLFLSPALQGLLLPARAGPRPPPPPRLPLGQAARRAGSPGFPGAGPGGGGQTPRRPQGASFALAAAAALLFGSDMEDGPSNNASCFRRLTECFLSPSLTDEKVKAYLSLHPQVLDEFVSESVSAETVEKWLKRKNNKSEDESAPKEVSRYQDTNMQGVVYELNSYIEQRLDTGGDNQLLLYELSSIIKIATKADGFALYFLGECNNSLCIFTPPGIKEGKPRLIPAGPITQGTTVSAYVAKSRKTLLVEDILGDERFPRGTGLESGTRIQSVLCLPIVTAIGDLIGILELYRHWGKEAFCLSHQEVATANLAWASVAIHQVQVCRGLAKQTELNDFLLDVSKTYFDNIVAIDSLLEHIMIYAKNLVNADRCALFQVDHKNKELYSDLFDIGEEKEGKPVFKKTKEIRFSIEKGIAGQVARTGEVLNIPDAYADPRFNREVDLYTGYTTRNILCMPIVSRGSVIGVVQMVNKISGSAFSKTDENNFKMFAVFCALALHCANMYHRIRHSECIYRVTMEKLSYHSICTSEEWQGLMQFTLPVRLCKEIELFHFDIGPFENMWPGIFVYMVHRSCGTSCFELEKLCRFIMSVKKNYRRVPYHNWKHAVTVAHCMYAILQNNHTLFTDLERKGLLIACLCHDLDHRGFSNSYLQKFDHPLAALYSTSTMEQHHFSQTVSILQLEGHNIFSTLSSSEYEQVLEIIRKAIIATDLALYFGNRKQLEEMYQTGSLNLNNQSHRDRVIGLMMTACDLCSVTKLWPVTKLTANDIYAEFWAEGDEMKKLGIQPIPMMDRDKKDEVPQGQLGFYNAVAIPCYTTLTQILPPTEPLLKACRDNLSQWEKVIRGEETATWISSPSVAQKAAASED
Serine/threonine-protein phosphatase PP1-alpha catalytic subunit (Homo sapiens), sequence (P62136 whole entry, looked up): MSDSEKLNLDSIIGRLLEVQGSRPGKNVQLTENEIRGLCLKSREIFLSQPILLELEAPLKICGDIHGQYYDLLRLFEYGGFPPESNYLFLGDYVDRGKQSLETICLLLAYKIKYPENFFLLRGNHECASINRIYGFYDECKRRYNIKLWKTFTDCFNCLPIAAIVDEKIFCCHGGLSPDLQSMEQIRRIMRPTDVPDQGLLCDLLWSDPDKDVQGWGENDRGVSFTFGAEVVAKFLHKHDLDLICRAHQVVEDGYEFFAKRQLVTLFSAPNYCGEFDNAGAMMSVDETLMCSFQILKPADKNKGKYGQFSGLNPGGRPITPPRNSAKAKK

Regarding `Cc1cc(Cc2ccc(N)c(C)c2)ccc1N`, the compound was called inactive in assay [1].
As for `c1ccc2occc2c1`, the call in [1], in [2] and in assay [3] was inactive.
Turning to `Cc1ccc(-c2cc(C(F)(F)F)nn2-c2ccc(S(N)(=O)=O)cc2)cc1`, in [1], the result was inactive.
The AC50 is the midpoint of the concentration-response curve, whichever way the signal moves. As for `Nc1nc(=S)c2[nH]cnc2[nH]1`, the AC50 in assay [1] is 18.8 µM (active); in assay [2], 39.2 µM (active).
On to `Cn1cnc2c1c(=O)[nH]c(=O)n2C`, for which the result in [1] and in assay [2] was inactive.
Take `C/C=C/C=C/C(=O)O`: the AC50 in assay [2] was 1.24 µM (active). The compound was classed as inactive in [4] and in assay [5].
For `O=C1c2c(O)cccc2Cc2cccc(O)c21`, the concentration at half-maximal activity (AC50) in assay [1] is 10.2 µM (active); in assay [6], 8.87 µM (active). The compound was called inactive in [7].
With `COc1ccc(OC(F)(F)F)cc1CN[C@H]1CCCN[C@H]1c1ccccc1`, the outcome in assay [8], in assay [4], in assay [9], in assay [10], in assay [5] and in assay [7] was inactive. Besides, the call in [11], in assay [12] and in assay [13] was inactive.
As for `O=C(O)c1[nH]n(-c2ccc(S(=O)(=O)O)cc2)c(=O)c1N=Nc1ccc(S(=O)(=O)O)cc1`, the AC50 in [6] was 23.6 µM (active).
In the case of `CSc1ccc(Oc2ccc(S(N)(=O)=O)cc2CN(C)C)cc1C`, in assay [1], the AC50 is 9.97 µM (active). For the same compound, in assay [14], the outcome was inactive.
Turning to `CN(C)CCCN(C)CCCN(C)C`, the call in assay [4] and in [5] was inactive.
Turning to `CN(C)C(=O)NC1(c2ccccc2)CCN(CCC[C@]2(c3ccc(Cl)c(Cl)c3)CCCN(C(=O)c3ccccc3)C2)CC1`, the call in assay [8], in assay [4], in [9] and in [13] was inactive.
With `S=c1[nH]c2ccccc2s1`, the outcome in assay [8] and in [9] was inactive.
For `OCC(O)CO`, the call in assay [2] was inactive.
`O=Cc1ccccc1C=O`: the AC50 in assay [6] is 6.96 µM (active).
Regarding `O=C1NC(=O)C(c2ccccc2)(c2ccccc2)N1`, the result in assay [4] was inactive.
Take `CN(C)C(=O)NC1(c2ccccc2)CCN(CC[C@@]2(c3ccc(F)c(F)c3)CN(C(=O)c3ccccc3)CCO2)CC1`: the result in [8], in assay [7], in assay [15], in assay [16] and in [3] was inactive. Besides, the AC50 in assay [10] was 40 µM (active).
As for `CCCCCCCCCCCCCCOS(=O)(=O)O`, the AC50 in [6] is 26 µM (active); in [4], 18.6 µM (active).
As to `CC(C)NCC(O)c1ccc(O)c(O)c1` (configuration not stated), the compound was classed as inactive in assay [4], in assay [16] and in assay [12].
For `CCCCc1nc2cccnc2n1Cc1ccc(-c2ccccc2-c2nnn[nH]2)cc1`, the AC50 in assay [6] is 22.9 µM (active); in [4], 11.6 µM (active); in [10], 11.3 µM (active); in assay [5], 13 µM (active).
`CCc1cc(C2=C(C(=O)O)N(c3ccccc3C(F)(F)F)S(=O)(=O)c3ccccc32)cc2c1OCO2`: the AC50 in [6] was 25 µM (active). For the same compound, the outcome in assay [4], in assay [10] and in assay [5] was inactive.
As for `Nc1nc(Cl)nc2c1ncn2[C@H]1C[C@H](O)[C@@H](CO)O1`, the AC50 in [4] was 9.18 µM (active).
In the case of `COc1ccc(C(=O)Nc2nc3ccccc3c(NCc3ccccc3)c2C#N)cc1`, in assay [4], the AC50 was 17.7 µM (active).
For the compound `CCCCOC(=O)CCCCC(=O)OCCCC`, the result in [5] and in assay [11] was inactive.
Take `CC(C)(O)c1ccc(CNC(=O)c2cccnc2Oc2ccc(F)cc2)cc1`: the compound was classed as inactive in assay [5].
With `CCN(CC)CCOc1ccc(C(=C(Cl)c2ccccc2)c2ccccc2)cc1`, in assay [16], the outcome was inactive.
Turning to `O=C(NS(=O)(=O)/C=C/c1cccs1)c1ccc(F)cc1Br`, the call in assay [17] was inactive.
For the compound `O=C(O)CC(O)(CC(=O)O)C(=O)O`, the result in assay [18] was inactive.
On the same count and under the same terms, for `O=C(Oc1ccccc1)c1cccc(C(=O)Oc2ccccc2)c1` the value was “inactive”.
Regarding `CCCCC(CC)CO` (configuration not stated), in [19], the result was inactive.
